Rows were chosen to be rich in hits. Some 4.4% of all compounds tested hit in one or more screens of this group.
SKKanGAS inh: blocks kanamycin growth of S. pyogenes SKKanGAS strain | BacTiter-Glo, 6 h | inhibition, % at 7.5 µM | 300,000 compounds, 1.3% hits | AID 1662;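 active means mean replicate score, as percent of positive control median, at least 50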;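 further: strain carries kanamycin resistance gene driven by streptokinase promoter and grows in 40 µg/ml kanamycin; loss of luminescence reflects streptokinase promoter inhibition or plain growth inhibition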
tim10-1 inh: inhibits growth of tim10-1 mutant yeast. S. cerevisiae tim10-1 ts strain growth, BacTiter-Glo, 24 h. inhibition, % at 20 µM. 330,000 compounds, 2.2% hits;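 active means inhibition of at least 40%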;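 further: mutant grown at 25 °C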
PfHsp90 yeast 2: growth inhibition of yeast expressing Plasmodium Hsp90; S. cerevisiae expressing PfHsp90, BacTiter-Glo ATP, 48 h; yeast lacking PDR1 and PDR3 efflux regulators; inhibition, % at 9.4 µM; 310,000 compounds, 0.32% hits; AID 504621;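 active means every replicate shows inhibition above about 80%, whatever the replicate mean, limit read from the data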
tim23-1 inh: growth inhibitors of tim23-1 mutant yeast. S. cerevisiae tim23-1 growth, BacTiter-Glo luminescence, 24 h. inhibition, % at 20 µM. 330,000 compounds, 1.3% hits;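 active means growth inhibition of the mutant yeast at or above 50%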;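 further: temperature-sensitive mutant grown at 25 °C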
TIM10 inh: growth inhibitors of TIM10 yeast strain | S. cerevisiae TIM10 strain growth, BacTiter-Glo luminescence, 24 h | inhibition, % at 10 µM | 330,000 compounds, 1.4% hits | AID 463195;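 active means inhibition of 40% or more at the single tested concentration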;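 further: wild-type TIM10 isogenic control strain grown at permissive 25 °C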
Large screens that a line does not name were inactive.

O=C1/C(=C/c2cccc([N+](=O)[O-])c2)CSc2ccc(Cl)cc21	none
Cc1ccc(S(=O)(=O)N(C)C)cc1NC(=O)C1CCCCN1S(=O)(=O)c1ccccc1 (centres undefined)	none (no result: SKKanGAS inh)
c1ccc(N(c2ccccc2)c2nc(N3CCCC3)nc(-n3ccnc3)n2)cc1	SKKanGAS inh 78.5
CC1CCCC(NC(=O)CN(C)CC(=O)Nc2cccc(F)c2)C1C (centres undefined)	none (no result: SKKanGAS inh)
Brc1ccc(Nc2ncnc3[nH]ncc23)cc1	SKKanGAS inh 52 (no result: PfHsp90 yeast 2)
O=C(O)CCCN1C(=O)/C(=C\C(Cl)=C\c2ccccc2)SC1=S	SKKanGAS inh 65 (no result: tim10-1 inh, tim23-1 inh, TIM10 inh)
CC[n+]1c(/C=C2\Sc3ccccc3N2C)ccc2cccc(C)c21	SKKanGAS inh 68.8 (no result: tim10-1 inh, tim23-1 inh, TIM10 inh)
Cc1ccc(C)c(S(=O)(=O)/N=C2\C=C(NS(=O)(=O)c3ccccc3)C(=O)c3ccccc32)c1	SKKanGAS inh 106.6
Oc1c(N=NC(=S)Nc2ccccc2F)c2ccccc2n1Cc1ccc(F)cc1	SKKanGAS inh 66
O=C(Cn1nnc(-c2ccccc2)n1)N/N=C/c1cccc([N+](=O)[O-])c1O	SKKanGAS inh 89.5
O=S(=O)(Nc1c(S(=O)(=O)c2ccccc2)c2nc3ccccc3nc2n1C1CCCCC1)c1ccccc1	SKKanGAS inh 91.0 (no result: tim10-1 inh, tim23-1 inh, TIM10 inh)
O=C(NC(=S)Nc1ccc2c(c1)OCO2)c1ccccc1	none
O=C(O)C1OCC2(CO1)COC(C(=O)O)OC2 (centres undefined)	none (no result: SKKanGAS inh, tim10-1 inh, tim23-1 inh, TIM10 inh)
CCCNC(=O)C(CC)NC(=O)c1cccc([N+](=O)[O-])c1 (centres undefined)	none (no result: SKKanGAS inh)
Cc1cc(C)nc(SCc2cc(=O)c(OC(=O)c3ccc(Br)o3)co2)n1	none
Nc1ccccc1Sc1nc2ccccc2[nH]1	SKKanGAS inh 61
COc1ccc(N(CC(=O)Nc2ccccc2OC)S(=O)(=O)c2ccc(NC(C)=O)cc2)cc1	none
C[C@H](NC(=O)c1ccccc1)C(=O)OCC(=O)Nc1sccc1C(N)=O	none (no result: SKKanGAS inh, PfHsp90 yeast 2)
Cc1cc(C)c2nc(NNC(=O)c3ccc(S(=O)(=O)N4CCc5ccccc5C4)cc3)sc2c1	SKKanGAS inh 78
O=C1c2ccccc2CCCC12N=NCC2c1cccc2ccccc12 (centres undefined)	SKKanGAS inh 49.8
OCCN1CCN(C2CCC(c3ccc(F)cc3)c3ccc(F)cc32)CC1 (centres undefined)	none
O=S(=O)(c1ccccc1Br)N(Cc1ccccc1)CC(O)COCc1ccccc1 (centres undefined)	none (no result: SKKanGAS inh)
COc1ccc(/C=C/C(=O)NC(=S)NNC(=O)c2cc(OC)c(OC)c(OC)c2)cc1	SKKanGAS inh 101
O=C(Nc1ccccc1)c1ccccc1O	none
Cc1cc(NC(=O)CN2C(=O)c3ccccc3C2=O)no1	SKKanGAS inh 49.7
Cc1ccc(NC(=O)COc2cccc3c2OC(C)(C)C3)c(O)c1	none (no result: SKKanGAS inh)
CSc1nc2sc3c(c2c(=O)[nH]1)CC(C)(C)OC3	none
Cc1ccc2c(c1)=C(c1sc(N(C)c3ccc(O)cc3)nc1O)C(=O)N=2	SKKanGAS inh 80
CCCN(CCC)c1nc(-c2ccccn2)nc2ccccc12	SKKanGAS inh 97.3
CC(=O)N1CCc2cc(S(=O)(=O)CCC(=O)N3CCN(c4cc(C)ccc4C)CC3)ccc21	none
O=C(Nc1nc2ccccc2n1CCOc1ccc(Cl)cc1)c1ccco1	SKKanGAS inh 90.5
CSc1nc2nccc(-c3ccc(Cl)cc3)n2n1	none
O=C(c1ccc(Cl)c(Cl)c1)N1CCC(=O)N(C(COCc2ccc(Cl)cc2)Cc2ccccc2)CC1 (centres undefined)	SKKanGAS inh 51
Cc1cccc(NC(=O)c2ccc(S(=O)(=O)NCc3cccnc3)cc2)c1	none
CC(C)CN(C(=O)COc1ccc(-c2nnco2)cc1)C1CCS(=O)(=O)C1 (centres undefined)	SKKanGAS inh 61.1
Cc1ccc(S(=O)(=O)N2CCCCC2)cc1NC(=O)c1ccncc1	none (no result: SKKanGAS inh)
Nc1ccc(-c2nc3ccc(N)cc3o2)cc1	none
Cc1ccc(C(=O)NC(=S)Nc2cccc3c(C)cc(C)nc23)cc1	SKKanGAS inh 78.5
COc1ccc(/C=N/N(C)C2=NCCN2)c(OC)c1OC	none
Cc1ccc(-c2nnc(-c3ccccc3)c(-c3ccccc3)n2)cc1	none
O=C(COc1ccc2ccccc2c1)Nc1cccc(C(=O)Nc2ccccc2C(=O)O)c1	SKKanGAS inh 55.2
O=C(CSc1nnc(-c2cccnc2)o1)Nc1ccccc1F	none
CC(=O)c1c(C)[nH]c(C(=O)OCc2csc(CC(=O)Nc3ccccc3C)n2)c1C	none (no result: SKKanGAS inh)
O=C(/C=C/c1cccs1)c1cc(Cl)ccc1O	none
CCCCc1cc(=O)oc2cc(C)cc(OC(C)C(=O)NCc3cccnc3)c12 (centres undefined)	none
COc1ccc(C(=O)N/N=C/c2sc3ccccc3c2O)cc1	PfHsp90 yeast 2 100.2 (no result: tim10-1 inh, tim23-1 inh, TIM10 inh)
Cc1nc(N2CCC(C)CC2)c2c(C)c(C(=O)Nc3ccc(C(F)(F)F)cc3)sc2n1	SKKanGAS inh 75
CCCCCCCC(=O)NNC(=O)c1c(O)c2ccccc2n(CCC)c1=O	SKKanGAS inh 111
CC1CCc2nc(NC(=O)Cc3cccs3)sc2C1 (centres undefined)	none
COc1ccccc1C(=O)NNC(=O)C(=O)Nc1cccc(Cl)c1C	SKKanGAS inh 53
O=C(CSCc1cc(=O)n2ccsc2n1)Nc1ccc(F)cc1	none
Cc1oc(-c2ccccc2Cl)nc1CS(=O)CC(=O)NCc1ccc2c(c1)OCO2 (centres undefined)	none
CCOc1ccc(-n2c(C)cc(/C=C3/C(=N)N4C(=NC3=O)SN=C4S(C)(=O)=O)c2C)cc1	SKKanGAS inh 84
C=CCn1c(SCc2c(C)noc2C)nc2sc3c(c2c1=O)CCCC3	SKKanGAS inh 60
CC[C@H]1OC(=O)C[C@@H](O)[C@H](C)[C@@H](O[C@@H]2O[C@H](C)C[C@H](N(C)C)[C@H]2O)[C@@H](CC=O)C[C@@H](C)C(=O)C=C[C@]2(C)O[C@H]2[C@@H]1C	SKKanGAS inh 110.8 (no result: tim10-1 inh, PfHsp90 yeast 2, tim23-1 inh, TIM10 inh)
NC(=S)N=Nc1c(O)n(Cc2ccc(Br)cc2)c2ccccc12	SKKanGAS inh 61
COc1ccc(N2CC(C(=O)N/N=C/c3cc([N+](=O)[O-])ccc3O)CC2=O)cc1 (centres undefined)	SKKanGAS inh 68
CCCCNC(=O)c1nn2c(C(F)(F)F)cc(-c3ccc(OC)cc3)nc2c1Br	none
CCC(=O)N1c2ccccc2[C@@H](N(C(C)=O)c2ccccc2)C[C@H]1C	none
C=CCn1c(SCc2c(C)noc2C)nc2sc3c(c2c1=O)CCCCC3	SKKanGAS inh 54 (no result: PfHsp90 yeast 2)
O=C(CNC(=O)c1cccc(Br)c1)N/N=C/c1cc(Br)cc(Br)c1O	SKKanGAS inh inconclusive
Cc1ccccc1OCC(=O)Nc1ccccc1N1CCCCC1	SKKanGAS inh 57.3
Cc1sc2ncnc(SCC(=O)N3c4ccccc4Sc4ccc(Cl)cc43)c2c1C	none
Oc1c(C(Nc2nccs2)c2ccc(C(F)(F)F)cc2)ccc2cccnc12 (centres undefined)	SKKanGAS inh 91.0, PfHsp90 yeast 2 102.0 (no result: tim10-1 inh, tim23-1 inh, TIM10 inh)
CCn1ncc(/C=C2/SC(=S)NC2=O)c1C	none
Cc1cc(S(=O)(=O)NCC(c2ccc3c(c2)OCO3)N2CCOCC2)ccc1F (centres undefined)	none
